Only a selection was taken, and hits are over-represented in it overall.
IL1B secr inh: inflammasome signaling inhibition, IL-1 beta readout. THP-1 LPS/ATP IL-1B secretion, AlphaLISA, 16 h; stronger effect = lower value. activity change, % at 57.5 µM. 360,000 tested, 4.7% active. AID 743279; in the data active = activity change below about -50%; inconclusive = mostly about -30% to -49%
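Secreted IL-1B measured by AlphaLISA bead assay after 16 h compound exposure of THP-1 cells; compounds (final up to 57.5 uM) added 1 h before LPS (250 ng/mL) and ATP (1.25 mM) stimulation; lower signal means less secretion.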
DT40 TDP1 CPT: DT40-hTDP1 cell growth loss with CPT. chicken DT40 Tdp1-/-;hTDP1 cells + 20 nM CPT, ATP luminescence, 48 h. Potency, µM (series often up to 46.2 µM), inactives show at the highest dose activity change, negative = growth inhibition, usual class: inhibitors. 420,000 tested, 12% active. AID 686979; note: potency is the fitted concentration of half-maximal effect; nearly all actives have a fitted effect of over 55% in size
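Chicken DT40 Tdp1-/- cells stably complemented with human TDP1 were seeded at 400 cells/well in medium containing 20 nM camptothecin, exposed to pin-transferred compounds, and grown at 37 °C for at least 48 hr. Viability was read as ATP luminescence.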
ALOX12 inh: inhibitors of human 12S-lipoxygenase ALOX12 | 580,000 tested, 1.1% active | purified 12hLO, xylenol orange hydroperoxide absorbance | AID 1671190 | Potency, µM (titrated, usually from 108 µM), inactives show at the highest dose activity change, negative = inhibition, most hits filed as inhibitors; note: potency is the fitted concentration of half-maximal effect
Target sequence (P18054 whole entry, looked up): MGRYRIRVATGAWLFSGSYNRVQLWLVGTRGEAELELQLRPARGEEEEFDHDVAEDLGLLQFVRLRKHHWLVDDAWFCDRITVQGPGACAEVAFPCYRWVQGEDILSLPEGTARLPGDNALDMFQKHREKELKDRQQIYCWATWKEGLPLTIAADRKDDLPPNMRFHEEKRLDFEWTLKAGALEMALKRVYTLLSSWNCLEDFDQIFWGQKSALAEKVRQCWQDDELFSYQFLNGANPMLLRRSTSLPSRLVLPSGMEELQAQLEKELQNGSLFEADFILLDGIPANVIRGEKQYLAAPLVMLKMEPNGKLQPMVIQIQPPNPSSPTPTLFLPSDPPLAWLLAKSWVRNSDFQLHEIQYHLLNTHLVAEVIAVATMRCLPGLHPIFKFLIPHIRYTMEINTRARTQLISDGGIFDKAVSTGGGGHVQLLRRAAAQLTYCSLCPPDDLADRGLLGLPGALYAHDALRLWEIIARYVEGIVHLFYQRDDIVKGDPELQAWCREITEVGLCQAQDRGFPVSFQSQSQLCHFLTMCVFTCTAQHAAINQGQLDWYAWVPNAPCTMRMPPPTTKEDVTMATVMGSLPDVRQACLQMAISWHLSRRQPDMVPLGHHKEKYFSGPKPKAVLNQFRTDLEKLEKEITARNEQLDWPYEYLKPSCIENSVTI
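Purified human 12hLO (150 nM final) in 25 mM Hepes, 0.01% Triton X-100, pH 7.0 was preincubated 15 min at room temperature with compound. Then 40 uM arachidonic acid was added, 30 min. Hydroperoxide was read by Fe-XO absorbance ratio 573/405 nm.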
HT1080NT lethal: kills 2HG-producing HT-1080-NT fibrosarcoma cells | HT-1080-NT fibrosarcoma viability, CellTiter-Glo ATP luminescence, 48 h | 360,000 tested, 1.6% active | Potency, µM (highest dose often 46.1 µM), without a hit: at the top dose activity, negative = less viability, usual class: cytotoxic;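 note: NT is the 2HG producing partner of a matched IDH1 knockdown line; potency is the fitted concentration of half-maximal effect; 0% = DMSO-treated cells and -100% = media-only wells without cells; nearly all actives have a fitted effect of over 55% in size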
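HT-1080-NT; 750 cells/well; 5% FBS RPMI; 48 h compound, 37 degrees C; CellTiter-Glo luminescence; curve fitting and curve-class assignment.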
HT1080 IDH1KD tx: kills HT-1080 cells with IDH1 knockdown; AID 686971; Potency, µM (top dose mostly 46.1 µM), inactives show at the top dose activity, negative = toxicity, hits mostly cytotoxic; HT-1080 IDH1 knockdown viability, ATP luminescence, 48 h; 360,000 tested, 2% active;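 note: potency is the fitted concentration of half-maximal effect; 0% = DMSO wells and -100% = cell-free medium wells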
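In this qHTS, HT-1080 cells depleted of IDH1 are exposed for 48 h at 37 °C to compound titrations. Toxicity is scored from CellTiter-Glo luminescence, with DMSO as full viability and medium alone as none.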
TDP1 cell noCPT: qHTS for Inhibitors of human tyrosyl-DNA phosphodiesterase 1 (TDP1): qHTS in cells in absence of CPT. AID 686978, 2013. DT40 Tdp1-/- hTDP1 cells, no CPT, ATP luminescence, 48 h. 420,000 tested, 15% active. Potency, µM (top dose mostly 46.2 µM), for inactives: at the top dose activity change, negative = growth inhibition, hits mostly inhibitors; note: potency is the fitted concentration of half-maximal effect; nearly all actives have a fitted effect of over 55% in size
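Chicken DT40 Tdp1-/- cells complemented with human TDP1, screened without camptothecin (DMSO vehicle only), 400 cells/well. Compounds pin-transferred, cells incubated at 37 °C for at least 48 hr. Growth read as ATP-dependent luminescence (CellTiter-Glo, 30 min at RT).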
The depositor's hits bear a star; [ ] = another dose, or the depositor's remark. Unless noted, calls come from the whole dose curve; as a rule, active = well fitted curve in the direction sought with a large enough effect; inconclusive = small, poorly fitted or top-dose-only effect, or another doubt; inactive = no such curve, though single readings can be large; an effect the other way counts as inactive or inconclusive. Unless noted, % is set by controls: 0 for no effect and ±100 for the full control effect.

For Cc1cc(C)c2nc(NC(=O)[C@@H](NC(=O)c3cccc(S(=O)(=O)N4CCOCC4)c3)C(C)C)sc2c1 the results were IL1B secr inh -8.4, DT40 TDP1 CPT 16.4µM*, ALOX12 inh -7.9%, HT1080NT lethal -9.7%, HT1080 IDH1KD tx -21.0% and TDP1 cell noCPT inconclusive.
Cc1cccc(NC(=O)CCNS(=O)(=O)c2cccc3nonc23)c1C was read as IL1B secr inh -9.9, DT40 TDP1 CPT 4.6%, ALOX12 inh -0.6%, HT1080NT lethal 0.1%, HT1080 IDH1KD tx 8.1% and TDP1 cell noCPT 1.4%.
CN(C)c1cc(CNC(=O)c2nccnc2N)ccn1 was read as ALOX12 inh -4.2%.
For CCOc1ccc(NC(=O)Cn2c(-c3ccccc3)nc(C)cc2=O)cc1 the results were ALOX12 inh 44.6%.
For Cc1ccc(Nc2nc(N)c([N+](=O)[O-])c(N3CCCC(C)C3)n2)cc1C (configuration not stated) the results were IL1B secr inh -98.0*, DT40 TDP1 CPT inconclusive, ALOX12 inh -9.4%, HT1080NT lethal 18.9%, HT1080 IDH1KD tx 1.4% and TDP1 cell noCPT inconclusive.
Nc1ncc(-c2nnnn2-c2ccc(Cl)cc2)c(-c2ccc(Cl)cc2)n1 was read as IL1B secr inh 40.2, DT40 TDP1 CPT 4.61µM*, ALOX12 inh 0.0%, HT1080NT lethal 6.51µM*, HT1080 IDH1KD tx 7.31µM* and TDP1 cell noCPT 5.8µM*.
Screening Cc1ccc(C(=O)NC(=S)NNC(=O)c2ccccc2O)cc1 returned IL1B secr inh 66.9, DT40 TDP1 CPT inconclusive, ALOX12 inh -16.4%, HT1080NT lethal inconclusive, HT1080 IDH1KD tx inconclusive and TDP1 cell noCPT inconclusive.
Screening COC(=O)N1C(=O)[C@](c2ccsc2)(C(C)C)N1C(=O)OC returned IL1B secr inh -98.8*, DT40 TDP1 CPT 14.6µM*, ALOX12 inh 6.6%, HT1080NT lethal -3.1%, HT1080 IDH1KD tx -9.9% and TDP1 cell noCPT inconclusive.
Screening CC(C)C1(c2ccsc2)NC(=O)NC1=O (configuration not stated) returned IL1B secr inh 0.0, DT40 TDP1 CPT 2.5%, ALOX12 inh -23.6%, HT1080NT lethal -3.7%, HT1080 IDH1KD tx -2.2% and TDP1 cell noCPT -1.9%.
CCc1nc2c(=O)n(CC(=O)NCCN3CCOCC3)nc(C)c2s1 was read as ALOX12 inh 2.7%.
For CN1CCCCC(NC(=O)C2CCCCC2)C1=O (configuration not stated) the results were ALOX12 inh 2.2%.
NC(=Nc1nc(-c2ccccn2)cc2ccccc12)c1ccccn1 was read as IL1B secr inh 53.5, DT40 TDP1 CPT 0.0146µM*, ALOX12 inh inconclusive, HT1080NT lethal -14.3%, HT1080 IDH1KD tx inconclusive and TDP1 cell noCPT 0.0184µM*.
COc1cc(/C=C/C(=O)Nc2cc(C(F)(F)F)ccc2Cl)cc(OC)c1OC was read as IL1B secr inh -56.7*, DT40 TDP1 CPT inconclusive, ALOX12 inh 0.0%, HT1080NT lethal -28.5%, HT1080 IDH1KD tx inconclusive and TDP1 cell noCPT 25.9µM*.
For CCc1ccc(S(=O)(=O)N2c3ccc(C)cc3C3CN(C)CCC32)cc1 (configuration not stated) the results were IL1B secr inh -51.5*, DT40 TDP1 CPT inconclusive, ALOX12 inh inconclusive, HT1080NT lethal -3.1%, HT1080 IDH1KD tx -2.0% and TDP1 cell noCPT inconclusive.
Screening Cc1ccc(N/C=C(\C2OC(=O)c3ccccc32)[N+](=O)[O-])c(C)c1 (configuration not stated) returned IL1B secr inh -77.2*, DT40 TDP1 CPT 0.7%, ALOX12 inh inconclusive, HT1080NT lethal 0.7%, HT1080 IDH1KD tx 0.0% and TDP1 cell noCPT -30.0%.
`Cc1ccc2c(c1)N(CCCC(=O)N1CCc3nc4cc(-c5ccccc5)[nH]n4c(=O)c3C1)C(=O)CO2` gave ALOX12 inh 0.6%.
For COc1ccc(CNC(=O)c2oc3c(c2C)-c2nn(Cc4ccccc4Cl)cc2CC3)cc1 the results were DT40 TDP1 CPT inconclusive, ALOX12 inh inconclusive and TDP1 cell noCPT 23.1µM*.
Screening CCOc1ccc(CCNC(=O)c2sc3nc4n(c(=O)c3c2C)CCC4)cc1 returned IL1B secr inh 38.7, DT40 TDP1 CPT -21.1%, ALOX12 inh -8.2%, HT1080NT lethal -2.6%, HT1080 IDH1KD tx 0.3% and TDP1 cell noCPT 3.7%.
`COc1cccc(NC(=O)CSC2=Nc3ccccc3C3=NC(CC(=O)NCc4cccs4)C(=O)N23)c1` (configuration not stated) gave DT40 TDP1 CPT 10.3µM*, ALOX12 inh -19.6% and TDP1 cell noCPT inconclusive.
Cc1ccc(C)c(N2CCN(CCCNc3ncnc4onc(-c5ccc(Cl)cc5)c34)CC2)c1 was read as DT40 TDP1 CPT inconclusive, ALOX12 inh 5.2% and TDP1 cell noCPT 16.4µM*.
`CN(C)CCn1c(=O)n(Cc2ccccc2)c(=O)c2c3c(sc21)CCCCC3` gave IL1B secr inh -63.6*, DT40 TDP1 CPT -6.6%, ALOX12 inh inconclusive, HT1080NT lethal inconclusive, HT1080 IDH1KD tx inconclusive and TDP1 cell noCPT inconclusive.
Screening O=C(Nc1c(Cl)cc([N+](=O)[O-])cc1Cl)c1cc(Cl)ccc1O returned DT40 TDP1 CPT 2.51µM* and TDP1 cell noCPT 2µM*.
Screening NNC(=S)Nc1ccc(Br)cc1 returned ALOX12 inh 7.08µM*.
For CC(C)(C)OC(=O)N1CCN(c2ccc(NC(=O)Cn3nnc(-c4ccccc4)n3)cc2)CC1 the results were IL1B secr inh -9.5, DT40 TDP1 CPT inconclusive, ALOX12 inh inconclusive, HT1080NT lethal -16.4%, HT1080 IDH1KD tx -12.3% and TDP1 cell noCPT 23.1µM*.
`CCN1C(=O)C(CC(=O)NCCc2ccccc2)N(NC(=O)c2ccc(Br)cc2)C1=S` (configuration not stated) gave IL1B secr inh -12.5, DT40 TDP1 CPT inconclusive, ALOX12 inh -2.9%, HT1080NT lethal -12.9%, HT1080 IDH1KD tx -0.4% and TDP1 cell noCPT 20.6µM*.
COc1ccc(-n2c(=O)c3c(n2Cc2ccccc2)CN(Cc2c(C)noc2C)CC3)cc1 was read as ALOX12 inh 2.5%.
Cc1cc(C)n(CC(=O)Nc2cc(F)ccc2F)c(=O)c1C#N was read as ALOX12 inh -25.2%.

Bioassay records (PubChem BioAssay)
